Measured values as given in PubChem BioAssay AID1347420 (Sanford-Burnham Center for Chemical Genomics, 2020).
The whole screen tested about 1,300 compounds, of which about 980 (75%) were called active. Another 4% or so got no clear call; they are omitted. This is one part of the list. A number with no mark means an inactive call.

These compounds were tested against Sulfhydryl oxidase 1 (Homo sapiens) (UniProt O00391) (assay: QSOX1 enzyme inhibitors, primary screen, biochemical, HyperBlu H2O2 luminescence, HTS (AID 1347420; also: values above 100% were filed as inconclusive)). Settings: recombinant QSOX1, HyperBlu H2O2 luminescence; at 12.5 µM; active compounds read high; active = any value above zero.
Sequence of Sulfhydryl oxidase 1 (Homo sapiens) (O00391 whole entry, looked up): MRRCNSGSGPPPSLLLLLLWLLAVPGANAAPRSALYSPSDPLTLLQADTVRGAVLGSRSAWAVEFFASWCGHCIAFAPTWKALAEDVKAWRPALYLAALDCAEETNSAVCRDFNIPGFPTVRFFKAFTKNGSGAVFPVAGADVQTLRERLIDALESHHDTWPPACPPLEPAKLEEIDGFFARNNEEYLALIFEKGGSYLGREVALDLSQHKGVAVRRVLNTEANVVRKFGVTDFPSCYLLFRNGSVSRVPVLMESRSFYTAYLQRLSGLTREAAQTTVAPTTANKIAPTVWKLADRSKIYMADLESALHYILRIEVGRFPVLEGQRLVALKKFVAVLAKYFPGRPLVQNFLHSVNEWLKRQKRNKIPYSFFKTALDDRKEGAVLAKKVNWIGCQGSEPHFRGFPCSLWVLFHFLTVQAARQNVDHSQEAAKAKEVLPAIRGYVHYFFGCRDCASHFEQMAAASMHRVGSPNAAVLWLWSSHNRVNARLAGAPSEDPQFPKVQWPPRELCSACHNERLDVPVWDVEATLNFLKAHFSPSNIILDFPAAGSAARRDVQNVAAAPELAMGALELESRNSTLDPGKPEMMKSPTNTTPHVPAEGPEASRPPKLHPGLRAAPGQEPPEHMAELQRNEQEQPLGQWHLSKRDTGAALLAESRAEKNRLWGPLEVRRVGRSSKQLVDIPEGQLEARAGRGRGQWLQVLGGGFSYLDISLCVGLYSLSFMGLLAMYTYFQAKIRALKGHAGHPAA

SMILES	inhibition
CCN(CC)C(=O)c1ccc(O)c(OC)c1	17.3% (active)
CCCCCCCCCCC(C)(C)C(=O)Nc1c(OC)cc(OC)cc1OC	15.9% (active)
[N-]=[N+]=Nc1ccc(C(=O)CSC[C@H](NC(=O)CC[C@H](N)C(=O)O)C(=O)NCC(=O)O)cc1	19.5% (active)
Nc1nc(SCc2ccc([N+](=O)[O-])cc2)c2ncn([C@@H]3O[C@H](CO)[C@H](O)C3O)c2n1 (stereo partly specified)	33.7% (active)
CCOC(=O)N1CCC(=C2c3ccc(Cl)cc3CCc3cccnc32)CC1	13.2% (active)
O=c1c(-c2ccc(O)cc2)coc2cc(O)cc(O)c12	33.2% (active)
NCCc1cnc[nH]1	10.9% (active)
CN(C)CCC(c1ccc(Cl)cc1)c1ccccn1 (stereo unspecified)	6.9% (active)
CN(C)c1cc2c(Nc3ccc4c(cnn4Cc4ccccc4)c3)ncnc2cn1	15.4% (active)
CCN(CC)CC#CCOC(=O)C(O)(c1ccccc1)C1CCCCC1 (stereo unspecified)	8.3% (active)
Nc1ccn([C@H]2CC[C@@H](CO)O2)c(=O)n1	9.9% (active)
c1cc(CN2CCCCC2)cc(OCCCNc2nc3ccccc3s2)c1	7.9% (active)
Cc1ccc(O)c(N=Nc2ccccc2)n1	30.2% (active)
CN1CCC2(CCN3CCc4c(oc5ccccc45)C3C2)N(C)C1=O (stereo unspecified)	4.5% (active)
CN(CC[C@@H](Oc1ccc(C(F)(F)F)cc1)c1ccccc1)CC(=O)O	21.6% (active)
N[C@@H](CS(=O)O)C(=O)O	16% (active)
COc1cc(CC(=O)O)ccc1O	4.4% (active)
CN(C)CCCO[C@@H]1[C@H]2OC(C)(C)O[C@H]2O[C@@H]1C(O)CO (stereo partly specified)	14.7% (active)
O=c1c(-c2ccc(O)cc2)coc2cc(O)ccc12	32.4% (active)

SMILES	inhibition
CCN(CC)CCOC(=O)C1(C2CCCCC2)CCCCC1	28.2% (active)
CC(C)C(=O)Nc1ccc([N+](=O)[O-])c(C(F)(F)F)c1	4.7% (active)
Cc1cnc(NC(=O)C2=C(O)c3ccccc3S(=O)(=O)N2C)s1	44.2% (active)
NNc1nncc2ccccc12	92.6% (active)
CC(N)(Cc1ccc(O)c(O)c1)C(=O)O (stereo unspecified)	31.2% (active)
O=C1O/C(=C/Br)CCC1c1cccc2ccccc12 (stereo unspecified)	-10.8%
Cc1nc(N=Nc2ccc(C(=O)O)cc2)c(COP(=O)(O)O)c(C=O)c1O	14.2% (active)
Oc1ccc(-c2nc(-c3ccc(F)cc3)c(-c3ccncc3)[nH]2)cc1	97% (active)
OCCN1CCN(CCCN2c3ccccc3Sc3ccc(C(F)(F)F)cc32)CC1	92.8% (active)
Nc1ncnc2c1ncn2C1CCCC1	12.4% (active)
N=c1ccn2c(n1)OC1C(O)[C@@H](CO)O[C@H]12 (stereo partly specified)	6.1% (active)
CCCOc1ccccc1-c1nc2n[nH]nc2c(=O)[nH]1	15.8% (active)
CCCCC/C=C\CC(O)/C=C/c1cccc(CC(O)CCCCO)n1 (stereo unspecified)	-9.6%
NOCC(=O)O	3% (active)
CN1C2CCC1CC(OC(=O)C(CO)c1ccccc1)C2 (stereo unspecified)	0.4% (active)
NS(=O)(=O)c1cc2c(cc1Cl)NCNS2(=O)=O	9.5% (active)
C=C(C)C1CC=C(C(=O)O)CC1 (stereo unspecified)	-10.6%
CC(C)Cn1c(=O)n(C)c(=O)c2[nH]cnc21	-4.6%
Nc1nc(N)c(N=O)c(OCC2CCCCC2)n1	29.8% (active)

SMILES	inhibition
NC(=O)c1cc[n+](CC2=C(C(=O)O)N3C(=O)[C@@H](NC(=O)[C@@H](c4ccccc4)S(=O)(=O)[O-])[C@H]3SC2)cc1	14.6% (active)
CC(=O)/C=C1\C(=O)N(C)c2ccccc21	4.3% (active)
C=CCN1CCc2cc(O)c(O)cc2C(c2ccccc2)C1 (stereo unspecified)	76.8% (active)
O=C(O)/C=C/C(O)c1ccc(Cl)cc1 (stereo unspecified)	-40.2%
S=C(Nc1ccccc1)Nc1nccs1	35.5% (active)
Cc1cccc(/C=C/c2ccccc2)n1	3.6% (active)
C[C@@H](CN1CCC(Cc2ccccc2)CC1)[C@@H](O)c1ccc(O)cc1	3.7% (active)
CSc1ccc2c(c1)C(N1CCN(C)CC1)Cc1ccccc1S2 (stereo unspecified)	1.3% (active)
CCC1C(=O)OCC1Cc1cncn1C (stereo unspecified)	-0.2%
Nc1ncnc2n[nH]c(Nc3ccc(F)cc3)c12	81.8% (active)
C=CC[C@H](N)C(=O)O	5.3% (active)
CCCn1c(=O)c2[nH]c(C3CCCC3)nc2n(CCC)c1=O	5.5% (active)
COc1ccccc1N1CCN(CCCCN2C(=O)c3ccccc3C2=O)CC1	2% (active)
Cc1[nH]c(=O)c(C#N)cc1-c1ccc2nccn2c1	1% (active)
Oc1cc2c(cc1O)C(c1ccccc1)CNCC2 (stereo unspecified)	57.5% (active)
Cn1ncc(S(=O)(=O)Cc2ccccc2)c(Br)c1=O	11.5% (active)
CCN(CC)CCCC(C)Nc1ccnc2cc(Cl)ccc12 (stereo unspecified)	4.6% (active)
CCCn1c(=O)c2[nH]c(-c3ccc(OCC(=O)NCCN)cc3)nc2n(CCC)c1=O	-3.6%
